The results in this text go back to ChEMBL document CHEMBL4513216, “Probing the Open Global Health Chemical Diversity Library for Multistage-Active Starting Points for Next-Generation Antimalarials” (ACS Infect Dis, 2020).

Each structure is given as a SMILES string. Out of some 69,000 compounds screened, about 8,600 (12%) showed an effect of 50% or more. This excerpt belongs to a sample that is enriched for strong results.

In the assay the test system is Plasmodium berghei. Description: Screen against P. berghei liver stage (PbLuc), transformed with Luciferase, at 10uM. Format: functional, HepG2. The settings on record: tested at 10 uM.
With `CC(=O)NCC1CCN(c2cc(C)nc(-c3ccncc3)n2)CC1`, the INHIBITION was 33.3%.

As for `CO[C@@H]1CCN(Cc2cccs2)[C@H]1Cc1ccncc1`, the INHIBITION was 62.5%.

With `COCc1cc(NCCc2ccc(S(N)(=O)=O)cc2)n2nccc2n1`, the INHIBITION came to 26.6%.

Regarding `COCCN(C)C(=O)Nc1ccc2c(ccn2CCOC)c1`, the INHIBITION was 58.4%.

For the compound `Cc1ccc(C(=O)NC2CC2)c(-n2cnnn2)c1C`, the INHIBITION is given as 28.6%.

In the case of `COCCn1ccc(NCc2scnc2C)n1`, the INHIBITION came to 17.7%.

On to `Cc1[nH]c2ccccc2c1-c1ccnc(NC[C@H](O)CO)n1`, for which the INHIBITION is given as 27.8%.

In the case of `Cc1noc(C)c1CNC1CCN(c2ccccc2OC(F)F)C1` (stereo not given), the INHIBITION came out at 67.4%.

Take `CCOCc1cnc2n1CCN(Cc1cccs1)C2C` (stereo not given): the INHIBITION is -10.5%.

On to `Cn1cc(N2CCC3(CCCN(Cc4ccc(F)cc4)C3)C2=O)cn1` (stereo not given), for which the INHIBITION is 67.2%.

In the case of `CCC(C)NC(=O)c1cccc(CNCc2csc(C(C)C)n2)c1` (stereo not given), the INHIBITION is listed as 64.5%.

`O=C(NCc1ccon1)Nc1cc(F)ccc1N1CCCCC1`: the INHIBITION was 28.8%.

On to `COCCCOc1ccc(C(=O)N(C)Cc2cccc(O)c2)cn1`, for which the INHIBITION is reported as 38%.

In the case of `O=C(c1ccncc1)N1CCCC2(COCCN(c3ccccc3)C2)C1` (stereo not given), the INHIBITION is on record as -6.82%.

In the case of `Cc1cc(CCC(N)=O)cc(C2CCCN2Cc2cnc(C)nc2)n1` (stereo not given), the INHIBITION is given as 52%.

With `CN(C)C(=O)CN1CCCC2(CCN(c3ccsc3)C2=O)C1` (stereo not given), the INHIBITION stood at 40.4%.

For the compound `N#CCc1ccc(NC(=O)Cn2cc(I)cn2)cc1`, the INHIBITION is given as 36.6%.

Consider `COc1ccc(CCC(=O)Nc2ccc3ncn(C)c(=O)c3c2)cc1`, for which the INHIBITION is recorded as 22.3%.

With `Cc1cccc(C2(C(=O)NS(=O)(=O)c3cnn(C)c3)CCCC2)c1`, the INHIBITION amounted to 53.5%.

As to `CN(CC(=O)N1CCOCC(CO)C1)Cc1ccc(F)cc1` (stereo not given), the INHIBITION was -12.1%.

For the compound `COCC1(Nc2nc(C)nc3c2cnn3C)CCCC1`, the INHIBITION was 81.6%.

Turning to `CCOc1ccc(C(F)(F)F)cc1NC(=O)N1CCC(C(N)=O)CC1`, the INHIBITION was -3.21%.

`c1ccc(Cc2noc(CN3CCc4c(ncn4C4CC4)C3)n2)cc1`: the INHIBITION is on record as 0.411%.

For `O=C(NCCO)c1coc(CN2CCN(c3ccccc3F)CC2)n1`, the INHIBITION was determined as 26.9%.

For the compound `CNc1cc(C2CCCN2C(=O)CCc2ccccc2F)ccn1` (stereo not given), the INHIBITION stood at 22%.

Regarding `O=C(NC1CCCC1)O[C@H]1COCCN(c2nc3ccccc3s2)C1`, the INHIBITION was found to be 85.1%.

For `Cn1cc(NS(=O)(=O)c2ccc3c(c2)CCCC3)ccc1=O`, the INHIBITION was 81.1%.

`O=C(N1CCCCC1)N1CCCC(c2ncncc2-c2ccncc2)C1` (stereo not given): the INHIBITION turned out to be 17.1%.

On to `NC(=O)NCC1CCCCN1C(=O)c1cccc(Cl)c1` (stereo not given), for which the INHIBITION was found to be -17.4%.

For the compound `CC(C)n1c(=O)c2ccccc2n(CCN(C)C)c1=O`, the INHIBITION is listed as -0.29%.

Take `CC(Cn1ccnc1)NC(=O)N(C)Cc1ccc2c(c1)OCCO2` (stereo not given): the INHIBITION worked out at 36.1%.

For the compound `Cc1cc(C)n(CCN2CCOC(CNc3cccnn3)C2)n1` (stereo not given), the INHIBITION is -39.7%.

As for `O=C(CC1CCN(c2cccnn2)CC1)NC1CCOCC1`, the INHIBITION was 3.48%.

With `O=C(NC1CCC1)c1cccc(S(=O)(=O)NCc2nc(C3CC3)no2)c1`, the INHIBITION is -9.2%.

Take `CC(=O)N1[C@H](CN(C)C)C[C@@H]2CN(c3ncc(F)cn3)CC[C@@H]21`: the INHIBITION worked out at -0.804%.

`CCCC1CN(CCOc2ccccc2)C(=O)c2cccnc2O1` (stereo not given): the INHIBITION is 44.2%.

Turning to `O=C(c1ccnc(-n2ccnc2)c1)N1CCCC(n2ccnc2)C1` (stereo not given), the INHIBITION came to 25.1%.

In the case of `O=C(CCn1ccc2ccccc21)N1CCC(Nc2cccnn2)CC1`, the INHIBITION is on record as -35.2%.

For `CCN1CC2(CCC1=O)CCN(Cc1cccc(C#N)c1)CC2`, the INHIBITION amounted to 33.4%.

Turning to `Cc1cccc(OCCNC(=O)CN2CCCC2c2noc(C)n2)c1` (stereo not given), the INHIBITION is 6.905%.

Regarding `O=C(c1ccsc1)N1CCO[C@@H]2CN(Cc3nccs3)C[C@@H]2C1`, the INHIBITION was 42.1%.

On to `COCCN1CCC(CN(Cc2ccncc2)C2CCC2)CC1`, for which the INHIBITION was determined as 43.7%.

`O=C(CCn1ccc2ccccc21)Nc1ccnn1CC1CCOC1` (stereo not given): the INHIBITION stood at 10.1%.

`CC(=O)N1CCCN(CCCc2ccccc2)CC1`: the INHIBITION is given as 15.2%.

As to `Cc1csc(CN2CCC[C@]3(C[C@H](Oc4ccccn4)CO3)C2)n1`, the INHIBITION is given as 35.1%.

In the case of `CN1CCCCC1c1ncc2c(n1)CCN(Cc1ccccc1Cl)C2` (stereo not given), the INHIBITION stood at 51.7%.

For the compound `COc1ccc(-c2cnc(CN3CCCC3CO)o2)cc1` (stereo not given), the INHIBITION came out at 15.1%.

For `Cc1c2c(C(F)F)cc(SCC(=O)O)nc2nn1C`, the INHIBITION is 15.9%.

In the case of `Cn1cccc1C(=O)N1CCN(Cc2ccncc2)c2ncccc2C1`, the INHIBITION came to -33%.

Take `CC(C)N(C)Cc1cc(=O)n2c(n1)CN(C(=O)c1cnccn1)CCC2`: the INHIBITION amounted to 33.5%.
